From the supplement of paper PMC10849652
Targets with a hit are over-represented here; the source holds about 8,800 in all. About 0.5% of all pairs of compound and target were hits. Unmarked numbers belong to inactive results.

Tests used:
Assay in all cases: log2 fold change, soluble protein after heating vs DMSO (PISA); higher = thermal stabilisation; K562 lysate, 10 uM; active = over 0.2 and 3.5 SD of the protein, either way, in both replicates (recomputed)
lapatinib = compound: CS(=O)(=O)CCNCc1ccc(-c2ccc3ncnc(Nc4ccc(OCc5cccc(F)c5)c(Cl)c4)c3c2)o1 [lapatinib]
Outline: (§1)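 To prepare the extract, K562 pellets were dounce-homogenised in PBS pH 7.4 with 1 mM MgCl2, giving crude material at 1 mg/mL protein. This was treated with 10 μM compound for 30 min, then heated in aliquots for 3 min over 48°C-58°C before pooling and addition of NP-40 to 0.5% at 4°C. Centrifugation at 21,000xg for 90 min left soluble protein in the supernatant, which TMTpro 16plex LC-MS/MS quantified with equalised channel sums. Results are log-two fold changes in thermal stability compared with solvent controls, from duplicates.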

pictilisib = compound: CS(=O)(=O)N1CCN(Cc2cc3nc(-c4cccc5[nH]ncc45)nc(N4CCOCC4)c3s2)CC1 [pictilisib]
Outline: as §1

crizotinib = compound: C[C@@H](Oc1cc(-c2cnn(C3CCNCC3)c2)cnc1N)c1c(Cl)ccc(F)c1Cl [crizotinib]
Outline: as §1

[1] = compound: C[C@H](C1=CC=C(C=C1)C(=O)NC2=C3C=CNC3=NC=C2)N
Outline: as §1

duvelisib = compound: C[C@H](Nc1ncnc2nc[nH]c12)c1cc2cccc(Cl)c2c(=O)n1-c1ccccc1 [duvelisib]
Outline: as §1

gandotinib = compound: Cc1cc(Nc2cc(CN3CCOCC3)c3nc(C)c(Cc4ccc(Cl)cc4F)n3n2)n[nH]1 [gandotinib]
Outline: as §1

tozasertib = compound: Cc1cc(Nc2cc(N3CCN(C)CC3)nc(Sc3ccc(NC(=O)C4CC4)cc3)n2)n[nH]1 [tozasertib]
Outline: as §1

doramapimod = compound: Cc1ccc(-n2nc(C(C)(C)C)cc2NC(=O)Nc2ccc(OCCN3CCOCC3)c3ccccc23)cc1 [doramapimod]
Outline: as §1

bafetinib = compound: Cc1ccc(NC(=O)c2ccc(CN3CC[C@H](N(C)C)C3)c(C(F)(F)F)c2)cc1Nc1nccc(-c2cncnc2)n1 [bafetinib]
Outline: as §1

[2] = compound: Cc1cccc(CC(=O)N2CCc3c2ccc(-c2cn(C)c4ncnc(N)c24)c3F)n1
Outline: as §1

nilotinib = compound: Cc1cn(-c2cc(NC(=O)c3ccc(C)c(Nc4nccc(-c5cccnc5)n4)c3)cc(C(F)(F)F)c2)cn1 [nilotinib]
Outline: as §1

[3] = compound: Cc1nc(Nc2n[nH]c3c2CN(C(=O)N[C@H](CN(C)C)c2ccccc2)C3(C)C)c2sccc2n1
Outline: as §1

dasatinib = compound: Cc1nc(Nc2ncc(C(=O)Nc3c(C)cccc3Cl)s2)cc(N2CCN(CCO)CC2)n1 [dasatinib]
Outline: as §1

[4] = compound: Cc1ncc(-c2ccnc(Nc3ccc(S(C)(=O)=O)cc3)n2)n1C(C)C
Outline: as §1

[5] = compound: Cn1cc(-c2ccc3c(c2)CCN3C(=O)Cc2cccc(C(F)(F)F)c2)c2c(N)ncnc21
Outline: as §1

quisinostat = compound: Cn1cc(CNCC2CCN(c3ncc(C(=O)NO)cn3)CC2)c2ccccc21 [quisinostat]
Outline: as §1

tipifarnib = compound: Cn1cncc1[C@@](N)(c1ccc(Cl)cc1)c1ccc2c(c1)c(-c1cccc(Cl)c1)cc(=O)n2C [tipifarnib]
Outline: as §1

[6] = compound: NC(=O)Nc1cc(-c2cccc(F)c2)sc1C(=O)N[C@H]1CCCNC1
Outline: as §1

[7] = compound: NC(=O)c1cnc(N[C@@H]2CCCC[C@@H]2N)nc1Nc1cccc(-n2nccn2)c1
Outline: as §1

[8] = compound: NC1(c2ccc(-c3nc4ccn5c(=O)[nH]nc5c4cc3-c3ccccc3)cc2)CCC1
Outline: as §1

UniProt Q06210, sequence (Q06210 whole entry, looked up): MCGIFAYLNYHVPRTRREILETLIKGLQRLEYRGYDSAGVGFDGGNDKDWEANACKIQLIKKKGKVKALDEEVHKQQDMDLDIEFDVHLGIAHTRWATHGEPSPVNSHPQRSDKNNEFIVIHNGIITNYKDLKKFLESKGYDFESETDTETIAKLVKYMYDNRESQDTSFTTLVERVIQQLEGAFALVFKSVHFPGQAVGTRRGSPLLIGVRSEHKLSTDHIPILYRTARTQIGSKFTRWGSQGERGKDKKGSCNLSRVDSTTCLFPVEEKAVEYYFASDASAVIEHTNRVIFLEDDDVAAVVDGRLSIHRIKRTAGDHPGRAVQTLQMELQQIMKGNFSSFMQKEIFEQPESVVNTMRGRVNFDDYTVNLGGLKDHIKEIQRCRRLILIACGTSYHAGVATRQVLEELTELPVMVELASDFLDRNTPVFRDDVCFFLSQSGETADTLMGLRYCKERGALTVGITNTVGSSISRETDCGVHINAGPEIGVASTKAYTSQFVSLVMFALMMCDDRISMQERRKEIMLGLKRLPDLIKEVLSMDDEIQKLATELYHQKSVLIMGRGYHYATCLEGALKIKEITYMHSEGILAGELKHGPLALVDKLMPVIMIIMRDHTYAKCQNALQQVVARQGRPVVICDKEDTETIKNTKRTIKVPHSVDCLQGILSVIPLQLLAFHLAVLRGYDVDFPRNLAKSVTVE
UniProt P07814, sequence (P07814 whole entry, looked up): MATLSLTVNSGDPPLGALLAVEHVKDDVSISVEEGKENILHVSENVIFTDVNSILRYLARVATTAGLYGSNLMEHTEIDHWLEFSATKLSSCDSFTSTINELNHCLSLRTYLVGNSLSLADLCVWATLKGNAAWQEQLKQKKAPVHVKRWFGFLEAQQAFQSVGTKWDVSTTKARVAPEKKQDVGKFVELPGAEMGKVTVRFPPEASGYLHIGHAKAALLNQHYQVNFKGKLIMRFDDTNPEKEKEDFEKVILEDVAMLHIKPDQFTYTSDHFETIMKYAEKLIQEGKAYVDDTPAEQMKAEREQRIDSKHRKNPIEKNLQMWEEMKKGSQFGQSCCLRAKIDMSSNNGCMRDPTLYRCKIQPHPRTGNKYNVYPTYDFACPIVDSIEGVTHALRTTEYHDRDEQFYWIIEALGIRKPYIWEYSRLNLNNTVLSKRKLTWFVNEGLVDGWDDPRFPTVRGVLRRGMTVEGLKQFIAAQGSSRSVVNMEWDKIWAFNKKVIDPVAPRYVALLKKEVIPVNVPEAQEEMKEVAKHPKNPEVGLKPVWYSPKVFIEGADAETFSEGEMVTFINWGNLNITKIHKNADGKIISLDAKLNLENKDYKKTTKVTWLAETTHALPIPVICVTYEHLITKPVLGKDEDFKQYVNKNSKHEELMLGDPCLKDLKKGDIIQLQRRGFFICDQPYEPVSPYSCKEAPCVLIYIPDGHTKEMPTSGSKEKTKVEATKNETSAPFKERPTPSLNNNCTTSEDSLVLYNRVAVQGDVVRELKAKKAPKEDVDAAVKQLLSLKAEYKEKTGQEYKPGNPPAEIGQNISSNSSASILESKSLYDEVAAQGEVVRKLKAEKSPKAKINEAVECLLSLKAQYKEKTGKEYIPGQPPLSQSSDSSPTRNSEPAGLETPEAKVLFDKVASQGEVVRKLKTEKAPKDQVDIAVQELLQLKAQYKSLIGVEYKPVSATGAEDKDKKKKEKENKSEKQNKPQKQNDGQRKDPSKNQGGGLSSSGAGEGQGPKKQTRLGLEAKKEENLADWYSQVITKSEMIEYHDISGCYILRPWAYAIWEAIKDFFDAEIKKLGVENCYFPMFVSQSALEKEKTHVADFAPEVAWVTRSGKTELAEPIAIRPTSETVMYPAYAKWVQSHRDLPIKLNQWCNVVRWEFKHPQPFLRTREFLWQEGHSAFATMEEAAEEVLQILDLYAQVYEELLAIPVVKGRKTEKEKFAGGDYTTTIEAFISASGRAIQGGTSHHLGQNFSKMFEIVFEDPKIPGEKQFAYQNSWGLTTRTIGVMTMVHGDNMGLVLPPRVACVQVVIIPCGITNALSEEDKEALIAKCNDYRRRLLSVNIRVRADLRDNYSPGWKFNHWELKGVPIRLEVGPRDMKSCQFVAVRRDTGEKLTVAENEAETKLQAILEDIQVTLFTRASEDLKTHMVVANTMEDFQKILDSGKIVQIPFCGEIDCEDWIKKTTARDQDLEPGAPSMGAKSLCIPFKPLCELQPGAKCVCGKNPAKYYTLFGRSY
UniProt A6NHQ2, sequence (A6NHQ2 whole entry, looked up): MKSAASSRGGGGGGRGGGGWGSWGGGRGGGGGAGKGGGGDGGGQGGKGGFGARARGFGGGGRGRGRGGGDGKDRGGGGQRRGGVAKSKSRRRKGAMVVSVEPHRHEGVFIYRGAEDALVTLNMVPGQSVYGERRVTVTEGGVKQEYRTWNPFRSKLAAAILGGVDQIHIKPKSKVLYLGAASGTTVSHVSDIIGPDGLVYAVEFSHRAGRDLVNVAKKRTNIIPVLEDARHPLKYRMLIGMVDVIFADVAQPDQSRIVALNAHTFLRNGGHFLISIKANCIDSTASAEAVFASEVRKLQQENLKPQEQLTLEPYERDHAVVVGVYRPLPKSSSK
UniProt P62942, sequence (P62942 whole entry, looked up): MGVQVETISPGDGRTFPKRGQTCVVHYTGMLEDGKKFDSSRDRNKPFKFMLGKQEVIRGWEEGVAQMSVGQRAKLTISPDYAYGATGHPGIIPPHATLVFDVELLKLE
UniProt Q8TAG9, sequence (Q8TAG9 whole entry, looked up): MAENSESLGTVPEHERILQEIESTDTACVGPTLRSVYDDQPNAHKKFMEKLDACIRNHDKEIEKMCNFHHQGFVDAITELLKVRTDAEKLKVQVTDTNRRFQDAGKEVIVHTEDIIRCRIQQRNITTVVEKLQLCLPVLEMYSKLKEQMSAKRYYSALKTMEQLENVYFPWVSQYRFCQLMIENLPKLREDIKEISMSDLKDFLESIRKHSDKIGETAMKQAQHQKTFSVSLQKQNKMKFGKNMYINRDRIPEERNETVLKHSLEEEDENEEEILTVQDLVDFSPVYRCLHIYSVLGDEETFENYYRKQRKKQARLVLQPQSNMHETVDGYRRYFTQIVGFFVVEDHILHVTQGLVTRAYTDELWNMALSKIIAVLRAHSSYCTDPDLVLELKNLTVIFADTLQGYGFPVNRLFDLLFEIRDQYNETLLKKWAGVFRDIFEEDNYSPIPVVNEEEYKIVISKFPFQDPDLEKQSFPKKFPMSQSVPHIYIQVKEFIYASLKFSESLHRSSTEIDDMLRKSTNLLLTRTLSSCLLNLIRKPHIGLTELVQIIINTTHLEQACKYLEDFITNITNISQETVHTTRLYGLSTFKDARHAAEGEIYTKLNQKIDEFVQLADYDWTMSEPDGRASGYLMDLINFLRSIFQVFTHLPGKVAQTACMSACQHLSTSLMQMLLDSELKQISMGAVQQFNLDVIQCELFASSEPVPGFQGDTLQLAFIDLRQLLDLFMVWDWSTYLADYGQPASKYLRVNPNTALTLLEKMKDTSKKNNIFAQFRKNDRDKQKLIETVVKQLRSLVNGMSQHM
UniProt P06733, sequence (P06733 whole entry, looked up): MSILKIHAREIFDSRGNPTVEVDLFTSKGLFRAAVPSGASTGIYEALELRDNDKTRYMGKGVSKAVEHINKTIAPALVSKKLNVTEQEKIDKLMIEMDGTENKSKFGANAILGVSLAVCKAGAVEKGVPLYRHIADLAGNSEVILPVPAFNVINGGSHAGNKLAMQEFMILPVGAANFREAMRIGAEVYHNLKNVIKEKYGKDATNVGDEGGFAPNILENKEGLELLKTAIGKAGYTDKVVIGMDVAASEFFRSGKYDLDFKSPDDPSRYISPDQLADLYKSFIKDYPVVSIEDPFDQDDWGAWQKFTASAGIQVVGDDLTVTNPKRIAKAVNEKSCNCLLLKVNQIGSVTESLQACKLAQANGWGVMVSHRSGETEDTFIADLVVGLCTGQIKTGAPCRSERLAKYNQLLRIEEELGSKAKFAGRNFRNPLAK
UniProt P11413, sequence (P11413 whole entry, looked up): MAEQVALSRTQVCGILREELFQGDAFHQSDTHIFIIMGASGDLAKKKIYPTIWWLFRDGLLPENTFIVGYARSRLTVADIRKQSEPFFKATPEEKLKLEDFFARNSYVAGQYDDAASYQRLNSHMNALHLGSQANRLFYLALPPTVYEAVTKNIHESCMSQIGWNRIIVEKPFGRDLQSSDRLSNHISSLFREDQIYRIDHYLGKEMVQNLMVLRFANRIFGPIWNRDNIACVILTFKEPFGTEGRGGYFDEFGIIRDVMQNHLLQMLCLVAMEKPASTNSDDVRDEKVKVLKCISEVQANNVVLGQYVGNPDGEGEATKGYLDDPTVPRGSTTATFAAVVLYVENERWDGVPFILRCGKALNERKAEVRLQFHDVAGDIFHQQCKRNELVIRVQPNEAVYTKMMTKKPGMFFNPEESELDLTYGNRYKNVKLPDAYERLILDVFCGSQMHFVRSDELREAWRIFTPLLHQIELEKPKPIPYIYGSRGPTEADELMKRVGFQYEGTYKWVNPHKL
UniProt P0DPD7, sequence (P0DPD7 whole entry, looked up): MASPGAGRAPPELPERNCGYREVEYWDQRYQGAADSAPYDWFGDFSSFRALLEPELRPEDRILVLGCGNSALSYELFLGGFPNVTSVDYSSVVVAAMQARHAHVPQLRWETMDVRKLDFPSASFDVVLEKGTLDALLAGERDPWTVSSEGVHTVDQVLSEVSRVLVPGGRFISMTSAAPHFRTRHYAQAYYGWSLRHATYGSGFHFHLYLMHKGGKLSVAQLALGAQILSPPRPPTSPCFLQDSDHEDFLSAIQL

Target	log2 fold change (lapatinib)	log2 fold change (pictilisib)	log2 fold change (crizotinib)	log2 fold change [1]	log2 fold change (duvelisib)	log2 fold change (gandotinib)	log2 fold change (tozasertib)	log2 fold change (doramapimod)	log2 fold change (bafetinib)	log2 fold change [2]	log2 fold change (nilotinib)	log2 fold change [3]	log2 fold change (dasatinib)	log2 fold change [4]	log2 fold change [5]	log2 fold change (quisinostat)	log2 fold change (tipifarnib)	log2 fold change [6]	log2 fold change [7]	log2 fold change [8]
EEFSEC (UniProt P57772)	-0.019	0.008	-0.042	-0.043	0.031	-0.023	0.024	0.022	-0.079	0.041	0.004	0.01	-0.067	-0.03	0.007	-0.043	-0.003	0.052	0	-0.019
FBLL1 (UniProt A6NHQ2)	0.014	-0.076	-0.041	-0.277 (active)	0.059	0.028	0.047	-0.013	-0.075	0.053	0.006	-0.015	-0.048	-0.101	0	-0.07	-0.009	0.026	-0.037	0
EXOC6 (UniProt Q8TAG9)	-0.017	-0.04	-0.121	-0.013	0	-0.166	0.029	0.004	-0.059	0.033	-0.002	0.01	-0.063	0.022	0.064	-0.023	-0.044	0.068	0.024	-0.064
FAM98A (UniProt Q8NCA5)	0.001	-0.024	0.007	0.074	-0.024	-0.059	0.023	-0.015	0.012	0	-0.045	0.034	-0.034	0.018	-0.022	-0.042	0.009	-0.004	-0.028	-0.014
FAM120B (UniProt Q96EK7)	0.041	-0.012	-0.021	-0.018	-0.021	-0.051	-0.064	0.021	-0.045	0.045	-0.067	-0.017	-0.033	-0.008	0.017	-0.062	0.05	0.015	-0.029	-0.048
DST (UniProt Q03001)	-0.019	0.015	-0.02	-0.17	0.018	0.101	0.024	0.023	-0.137	0.246	-0.002	-0.035	-0.023	0.045	-0.06	-0.118	0.069	0.022	0.027	-0.107
FKBP1A (UniProt P62942)	-0.011	-0.031	0.005	-0.814 (active)	0.074	0.266	-0.037	-0.04	-0.111	0.15	0.023	0.002	-0.005	0.081	-0.103	0.012	0.038	-0.005	0.002	-0.039
ERAL1 (UniProt O75616)	0.075	-0.025	-0.035	-0.152	0.014	0.321 (active)	0.041	0.006	-0.079	0.03	0	-0.001	0.01	0.003	0.018	-0.078	-0.027	0.083	-0.052	0.008
ENO1 isoform 2 (UniProt P06733)	0.005	-0.012	-0.019	-0.285 (active)	0.049	0.153	0.026	-0.019	0.07	0.222	0.01	-0.009	0.021	-0.036	-0.012	-0.038	0.035	-0.007	-0.008	0.004
GFPT1 (UniProt Q06210)	-0.001	-0.026	-0.033	0.009	-0.002	-0.066	-0.013	-0.001	-0.031	0.007	0.003	-0.009	-0.013	0.008	0.002	-0.031	-0.006	0.027	-0.003	-0.025
GATAD2A isoform 3 (UniProt Q86YP4)	-0.012	-0.031	-0.011	-0.031	-0.037	0.016	-0.009	0.026	0.001	0.061	0.041	0.001	0.006	-0.009	0.001	-0.074	-0.009	0.032	0.002	-0.024
G6PD isoform 2 (UniProt P11413)	0.018	-0.022	-0.03	0.094	-0.023	-0.063	-0.003	-0.015	0.037	-0.035	0.013	-0.008	0.01	-0.012	-0.01	-0.021	0.016	0.012	-0.035	0.008
DYNC1I2 isoform 5 (UniProt Q13409)	-0.003	-0.017	-0.003	-0.004	-0.002	0.009	0.012	0.006	0.03	-0.003	0.029	0.016	0.008	-0.003	0.001	0.023	-0.011	-0.014	-0.008	-0.01
EWSR1 isoform 5 (UniProt Q01844)	-0.008	0.021	0.048	-0.07	-0.047	0.061	-0.016	-0.025	0.031	0.009	-0.766 (active)	0.019	0.004	0.036	-0.049	-0.025	0.082	0.013	-0.002	0.024
EPRS (UniProt P07814)	-0.005	0.006	-0.042	0.015	0.031	-0.069	0.012	0.02	0.003	0.019	0.005	-0.002	-0.039	-0.01	0.039	0	0.011	0.039	0.002	-0.026
EEF1AKMT4 (UniProt P0DPD7)	-0.052	0.009	-0.012	-0.046	-0.038	0.067	-0.072	-0.038	-0.171	0.193	-0.01	-0.064	-0.051	0.04	-0.109	0.075	0.004	0.105	0.096	-0.064
